# Screening data: PubChem, National Center for Advancing Translational Sciences (NCATS)
# DT40 TDP1 no CPT – qHTS for Inhibitors of human tyrosyl-DNA phosphodiesterase 1 (TDP1): qHTS in cells in absence of CPT | DT40 Tdp1-/- hTDP1 cells, no CPT, ATP luminescence, 48 h | Potency, µM (highest dose often 46.2 µM), inactives show at the highest dose activity change, negative = growth inhibition, usual class: inhibitors | 15% of 420,000 active | AID 686978, 2013; note: nearly all actives have a fitted effect of over 55% in size
#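 Chicken DT40 Tdp1-/- cells complemented with human TDP1, screened without camptothecin (DMSO vehicle only), 400 cells/well. Compounds pin-transferred, cells incubated at 37 °C for at least 48 hr. Growth read as ATP-dependent luminescence (CellTiter-Glo, 30 min at RT).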
# RORgamma inh – qHTS for inhibitors of ROR gamma transcriptional activity. Nuclear receptor ROR-gamma (Mus musculus), P51450. Drosophila S2 Gal4-RORgamma UAS-luciferase reporter, 20 h. Potency, µM (titrated, usually from 53.6 µM), inactives show at the top dose activity change, negative = inhibition, actives largely listed as inhibitors. 5.4% of 310,000 active; note: nearly all actives have a fitted effect of over 60% in size
# Target sequence (P51450 whole entry, looked up, the tested form may be a part): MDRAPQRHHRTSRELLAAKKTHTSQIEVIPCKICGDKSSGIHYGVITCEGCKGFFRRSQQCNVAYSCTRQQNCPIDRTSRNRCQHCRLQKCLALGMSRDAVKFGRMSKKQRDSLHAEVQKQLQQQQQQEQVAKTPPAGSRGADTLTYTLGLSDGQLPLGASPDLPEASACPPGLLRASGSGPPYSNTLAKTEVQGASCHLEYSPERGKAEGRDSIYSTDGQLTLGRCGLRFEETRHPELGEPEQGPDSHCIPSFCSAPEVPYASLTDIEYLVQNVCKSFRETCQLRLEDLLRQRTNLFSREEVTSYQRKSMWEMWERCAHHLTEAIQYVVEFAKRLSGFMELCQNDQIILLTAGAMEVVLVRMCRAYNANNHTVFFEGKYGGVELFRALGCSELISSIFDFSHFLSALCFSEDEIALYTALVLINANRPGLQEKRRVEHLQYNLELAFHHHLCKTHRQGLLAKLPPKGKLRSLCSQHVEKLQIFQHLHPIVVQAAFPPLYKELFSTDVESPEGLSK
#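 Compounds are pin-transferred onto Drosophila Schneider cells expressing a copper-inducible Gal4–ROR gamma transactivation domain fusion. After 1 hr, copper sulfate is added to 700 uM final; luciferase is read 20 hr later.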
# TDP1 inh – qHTS Assay for Inhibitors of Tyrosyl-DNA Phosphodiesterase (TDP1). 0.28% of 350,000 active. Potency, µM (titrated, usually from 130 µM), without a hit: at the highest dose activity change, negative = inhibition, actives largely listed as inhibitors. recombinant TDP1, AlphaScreen DNA substrate cleavage; note: nearly all actives have a fitted effect of over 40% in size
#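 Recombinant E. coli-expressed Tdp1 (1 nM) preincubated with compound 15 min at RT, then 5'-biotin/3'-phosphotyrosine-FITC DNA substrate (15 nM) added for 5 min. AlphaScreen beads (10 ug/ml) added, 10 min RT; tyrosine-FITC cleavage read as signal loss.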
# Gal4-VP16 FLuc – VP16 counterscreen qHTS for inhibitors of ROR gamma transcriptional activity | Drosophila S2 Gal4-VP16 UAS-luciferase, luminescence, 20 h | Potency, µM (titrated, usually from 53.6 µM), for inactives: top-dose activity, negative = inhibition, usual class: inhibitors | 3.5% of 310,000 active | AID 2546, 2010;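 note: Gal4-VP16 expression switched on by copper sulfate through the metallothionein promoter; nearly all actives have a fitted effect of over 50% in size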
# TDP1 cell CPT – qHTS for Inhibitors of human tyrosyl-DNA phosphodiesterase 1 (TDP1): qHTS in cells in presence of CPT | chicken DT40 Tdp1-/-;hTDP1 cells + 20 nM CPT, ATP luminescence, 48 h | Potency, µM (series often up to 46.2 µM), inactives show at the top dose activity change, negative = growth inhibition, usual class: inhibitors | 12% of 420,000 active; note: nearly all actives have a fitted effect of over 55% in size
#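 Chicken DT40 Tdp1-/- cells complemented with human TDP1, 400 cells/well, exposed to compounds plus 20 nM camptothecin for at least 48 h at 37 C; viability read as ATP content by CellTiter-Glo luminescence.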
# An asterisk follows results filed as active; ? = inconclusive; nt = no result shown; ! = not active in a repeat; [ ] = another dose, or the depositor's remark. Most compounds without a hit are left out; they make up all but 19% or so of the library. Calls come from the whole dose curve; as a rule, active = well fitted curve in the direction sought with a large enough effect; inconclusive = small, poorly fitted or top-dose-only effect, or another doubt; inactive = no such curve, though single readings can be large; an effect the other way counts as inactive or inconclusive. % is set by controls: 0 for no effect and ±100 for the full control effect; potency is the fitted concentration of half-maximal effect.
SMILES,DT40 TDP1 no CPT,RORgamma inh,TDP1 inh,Gal4-VP16 FLuc,TDP1 cell CPT
Cc1ccc(-n2ncc3c2ncn2c(-c4ccncc4)nnc32)cc1,nt,3%,3%,2%,nt
Cc1ccc(Sc2ccc(NC(=O)CCl)cc2)c(C)c1,18µM*,2.8µM*,-3%,5µM*,15µM*
CCOC(=O)C1=C(C)N(C)C(C)=C(C(=O)OCC)C1c1ccncc1,?,-14%,2%,9%,-19%
COc1ccc(-c2c(C#Cc3ccsc3)c3ccccc3n2C)cc1,23µM*,?,nt,0%,21µM*
COc1ccccc1-n1c(CCn2nc(C)c(Br)c2C)n[nH]c1=S,-22%,10µM*,0%,?,-24%
Cc1ccnc(NC(=O)c2ccc3c(c2)NC(=O)C(C)S3)c1 (stereo not given),?,nt,-5%,nt,-22%
CCC(=O)NC(=S)Nc1ccccc1C(=O)OC,-3%,13µM*,-1%,?,-5%
O=C(O)c1ccc(/C=C/c2nc3ccccc3c(=O)[nH]2)cc1,-1%,-1%,nt,9%,-7%
CCOc1ccc2ncc(S(=O)(=O)c3ccc(C)cc3)c(N3CCC4(CC3)OCCO4)c2c1,23µM*,?,8%,-1%,?
CCOc1ccc(NC(=O)Nc2nc(SCC)ns2)cc1,?,13%,nt,-3%,?
O=C(OCC(=O)N1CCCC1)c1ccccc1OCc1ccccc1,-15%,18%,6%,16%,-17%
CC(/C=N\N1CCN(Cc2ccc(C)cc2)CC1)=C\c1ccccc1,-23%,10%,3%,8%,-10%
COc1ccc(C(C(=O)NC2CCCC2)N(C(=O)c2ccoc2C)c2ccccc2)cc1 (stereo not given),?,3%[10 µM],0%,-1%,?
Cc1cccc(OCC(=O)Nc2ccc3c(C)cc(=O)oc3c2)c1,-3%,15%,3%,-2%,-6%
CC(C)c1nc(N2CCN(C(=O)c3ccccc3)CC2)c(C#N)c2c1COC(C)(C)C2,?,2%,4%,8%,?
COc1ccc(Nc2ccnc3ccccc23)cc1,16µM*,7%,6%,-5%,13µM*
C/C(=N\NC(=S)Nc1ccccc1)C1Cc2ccccc2C(=O)O1 (stereo not given),?,25%,10%,-3%,?
CCN(CC)C(=O)[C@H]1C[C@H](CC(=O)NCCCN(C)C)C(=O)N2CCc3c([nH]c4ccc(Cl)cc34)[C@]12C,?,nt,0%[56.1 µM],nt,18µM*
CC(=O)O[C@]1(C(C)=O)CC[C@H]2[C@@H]3C[C@H](C)C4=CC(=O)CC[C@]4(C)[C@H]3CC[C@@]21C,16µM*!,-34%,5%,-6%,18µM*
O=C(C1CCN(S(=O)(=O)c2ccccc2F)CC1)N1CCN(Cc2ccc3c(c2)OCO3)CC1,?,nt,5%,nt,21µM*
CCCC(=O)Nc1nc(-c2ccc3c(c2)CCN3S(C)(=O)=O)cs1,23µM*,25%,3%,-11%,?
S=C1CCSc2ccc(Cl)cc2N1,?,4µM*,1%,10µM*,?
Cc1ccc(S(=O)(=O)N2CCCC(C(=O)NCCCN3CCCCC3C)C2)cc1 (stereo not given),-9%,-17%,2%,-6%,-16%
COc1ccccc1CNC(=S)Nc1ccc(F)cc1,5.2µM*,7.9µM*,nt,6.3µM*,3%
COc1ccc(OC)c(NC(=O)CSc2nc(O)cc(=O)n2CC(C)C)c1,-6%,nt,2%,nt,-4%
SMILES,DT40 TDP1 no CPT,RORgamma inh,TDP1 inh,Gal4-VP16 FLuc,TDP1 cell CPT
COc1ccc(C(C(=O)NC2CCCCC2)n2c(=O)c(-c3cc4ccccc4[nH]3)nc3ccccc32)cc1 (stereo not given),15µM*,nt,nt,nt,?
O=C(C(Cl)Cl)N1CC2CCC(CC2)C1,-18%,nt,nt,nt,-14%
CN(C)S(=O)(=O)c1cccc(NC(=S)N/N=C/C(c2ccccc2)c2ccccc2)c1,13µM*,3.5µM*,-3%,5µM*,?
Cc1ccc2c(Cl)cc(Cl)c(OCC(=O)NC(C)(C)C)c2n1,23µM*,7.1µM*,2%,?,?
COc1cc(NS(=O)(=O)c2ccc(C)cc2)c2ncccc2c1,1.2µM*,1µM*,7%,0.79µM*,0.82µM*
CCN(CC)CCn1c(NCc2nc3ccccc3n2Cc2ccccc2)nc2ccccc21,?,11µM*,7%,?,?
COc1ccc(-n2c(SCC(=O)Nc3ccccc3)nc(O)cc2=O)cc1,4%,21%,nt,2%,6%
CCOc1ccc(S(=O)(=O)Nc2ccc(C(=O)N/N=C/c3c(C)nn(-c4ccccc4)c3N3CCCC3)cc2)cc1,?,-11%,3%,-3%,?
CN(c1cc(Cl)c2c(c1)OCO2)c1cc2c(c3c1ccn3C)C1CCC2C1 (stereo not given),21µM*,nt,nt,nt,?
COc1ccc(Nc2c(-c3cccc(OC)c3)nc3nc(C)cc(C)n23)cc1,21µM*,nt,nt,nt,?
Cc1ccc(NC(=S)N/N=C2\CCCCC2C)cc1 (stereo not given),9.2µM*,?,8%,0%,5.2µM*
